Consider 22 molecules from paper PMC12136788.

The chains are these.
B1: ENSG00000227500:stop:overlap|stop_codon|ENSG00000227500|stop_codon|NA|stop_codon (ssRNA)
RNA: GGGAGUUCUACAGUCCGACGAUCGCAACAGCCUGCCCGAGUACCCCACUGUGCCCAGCUACCCGGGCAGUGGCCAGUGGCCUUAGAGGGAGCCUGCCCUGCCCCCACCGCCCACCACCUCCUCCCCUUCAUUCCUGCUGCUACCAACAGAGGAUUGAGCAUCA
B2: chr19:57593639:57593745:+|3pUTR|ENSG00000171649|unk|FALSE|unique (ssRNA)
RNA: GGGAGUUCUACAGUCCGACGAUCUGAACCUUCUUAUUUCUCUACAUUCUUGCCAUACUUGGUAUGGUUAGUCUUUUUAAUUUUAGUUGUUUUAAUAGCUGUAUAAUAGCAUCUGUCUGUGAUUUUAUUGCAUUUUUCUGGUAUCAACAGAGGAUUGAGCAUCA
B3: chr20:3963869:3963970:-|CDS|ENSG00000101236|unk|total|mutant (ssRNA)
RNA: GGGAGUUCUACAGUCCGACGAUCAAUCUGCCUCUCAACAUAUAUAUUGUGGUUUUUGGUACUGCUAUAUUUGUCUUCAUCCUCCGUUUACUCUUCUGUUGCUACUUGAUCCGGUAACCAAUUUUCAUUCUAUGUUACUUCAAACAACAGAGGAUUGAGCAUCA
B4: chr2:216672374:216672548:-|3pUTR|ENSG00000115461|msi1|FALSE|unique (ssRNA)
RNA: GGGAGUUCUACAGUCCGACGAUCUUUUUCUUUUUUUUUUUGAAGACAGCAAUAACCACAGUACAUAUUACUGUAGUUCUCUAUAGUUUUACAUACAUUCAUACCAUAACUCUGUUCUCUCCUCUUUUUUGUUUUCAACUUUAACAACAGAGGAUUGAGCAUCA
B5: chr2:171983412:171983537:+|3pUTR|ENSG00000128708|unk|FALSE|unique (ssRNA)
RNA: GGGAGUUCUACAGUCCGACGAUCUGAUGACUUUAAUUUUAAAAUCUUGUGACAUUUUGCUUAUACUAAAAGUUAUCUAUCUUUAGUUGAAUAUUUUCUUUUGGAGAGAUUGUAUAUUUUAAAAUACUGUUUAGAGUUUAUGAGCAACAGAGGAUUGAGCAUCA
B6: chr19:57593639:57593745:+|3pUTR|ENSG00000171649|unk|total|mutant (ssRNA)
RNA: B2 RNA with U68C, A69C, U83C, A84C, U95C, A96C, U106C, A107C
B7: chr2:216672374:216672548:-|3pUTR|ENSG00000115461|msi1|total|mutant (ssRNA)
RNA: B4 RNA with U73C, A74C, U83C, A84C
B8: chr8:73046310:73046411:+|3pUTR|ENSG00000147601|msi1|FALSE|unique (ssRNA)
RNA: GGGAGUUCUACAGUCCGACGAUCUUGUAUUCUUUAAGAACCUUAUUUUGAUAAAAUGUAAAUUUGUUGAACCCUGCCACAUUUAGUAUCCCCACCCCCAAAUCCUGUUCCAAUGAAAAAAUUAAAACCUGAUACGAAAAAAAACAACAGAGGAUUGAGCAUCA
B9: chr2:96301550:96301651:-|CDS|ENSG00000144028|msi1|FALSE|unique (ssRNA)
RNA: GGGAGUUCUACAGUCCGACGAUCAAGGCGAAAGGAGAUUGACCUGCUGCUGGGUCAAACAGAUGAUACCAGAUACCAUGUGCUAGUGAACCUGGGCAAAAAGAUCACAGACUAUGGUGGAGAUAAGGAAAUCCAAAAUAUGGGCAACAGAGGAUUGAGCAUCA
B10: chr7:76302746:76302847:+|CDS|ENSG00000106211|unk|total|mutant (ssRNA)
RNA: GGGAGUUCUACAGUCCGACGAUCGUCCCCUUCUCGCUCCUGCGGGGCCCCAGCUGGGACCCCUUCCGCGACUGGUACCCGCACCGCCGCCUCUUCGACCAGGCCUUCGGGCUGCCCCGGCUGCCGGAGGAGUGGUCGCAGUGGCAACAGAGGAUUGAGCAUCA
B11: chr7:56101660:56101848:-|3pUTR|ENSG00000106153|msi1|total|mutant (ssRNA)
RNA: GGGAGUUCUACAGUCCGACGAUCUGGAGAGAUGGAAAAUCAGCUCUCAUAACUAAGUUAAUUCCGUAUAAAAACCGAAUUGACCGUGAGGGUAUAAAGUGUAACCAUCAGUUAAACCUCUCCUGUCAUUCCUGGCUUCCUUGCCAACAGAGGAUUGAGCAUCA
B12: chr11:2928445:2928542:-|3pUTR|ENSG00000181649|msi1_unk|FALSE|overlapping (ssRNA)
RNA: GGGAGUUCUACAGUCCGACGAUCAUUGGACUAUCUAAUAUCUAUGUAUUUAUUUCGCUGGUUCUUUGUAGUCACAUAUUUUAUAGUCUUAAUAUCUUGUUUUUGCAUCACUGUGCCCAUUGCAAAUAAAUCACUUGGCCAGUUCAACAGAGGAUUGAGCAUCA
B13: ENSG00000070961:be:win_1401|CDS|ENSG00000070961|bound_else_gene|NA|bound_elsewhere_windowed (ssRNA)
RNA: GGGAGUUCUACAGUCCGACGAUCAAAUGCUACAGCUAUUUGUUCAGAUAAAACAGGAACUUUGACAAUGAACAGAAUGACAGUCGUUCAAGCUUACAUAAAUGAAAAACAUUAUAAAAAGGUUCCUGAACCAGAAGCUAUUCCCAACAGAGGAUUGAGCAUCA
B14: chr1:52238154:52238269:+|CDS|ENSG00000157077|unk|total|mutant (ssRNA)
RNA: GGGAGUUCUACAGUCCGACGAUCUCUGACCGUCCCGCCAGUGUCUGUUCCCCUUCACAAUUAAAGGAUGACGGAAGUACCGGCCGAGACCCCUCCAUGUCUGCGAUUACAAGUUUAACGGUUGAUUCAGUAAUCUCAUCCCAGCAACAGAGGAUUGAGCAUCA
B15: chr2:88557131:88557241:-|3pUTR|ENSG00000172071|msi1|total|mutant (ssRNA)
RNA: GGGAGUUCUACAGUCCGACGAUCGAGGACAAGCCGCACAAACUGUAUAACGGUUUAUGUCCGCCGUUUUACCGUCCUAUUUGCCGCAUUCAACCGCUUUAUUCCUCCGAUGGUUCCCGGGUGGGUUUACAGCUUUUUGUACUUCAACAGAGGAUUGAGCAUCA
B16: chr5:43486917:43487111:-|CDS|ENSG00000172244|control|control|control (ssRNA)
RNA: GGGAGUUCUACAGUCCGACGAUCUUAUAAACCAGGAUCUUCAGAAACCUUGCUAGGAGAAGUUAAUGAAAAUAGAGUAUCAAUAGCAUUGAAAAAAACCUCUGAAAUCCUUCACGAUAUUGACUGUCUUCUAUCAAACUCUAACAACAGAGGAUUGAGCAUCA
B17: chr10:30820206:30820444:-|three_prime_utr|ENSG00000183621|control|control|control (ssRNA)
RNA: GGGAGUUCUACAGUCCGACGAUCCUUAUCUAAUCUCCAAAUGAAGAAUGGGCCCAUCUGACAUAUCCUAUGAGCACAAAGCUUAGGGGACUCUUCACCGAAACCUAGACAAAUAUUUGAAUGCAUUUUUUUUUUUUUUUUUUGCAACAGAGGAUUGAGCAUCA
B18: chr8:65707876:65707977:+|CDS|ENSG00000066855|unk|FALSE|unique (ssRNA)
RNA: GGGAGUUCUACAGUCCGACGAUCCCUGCUGCCCUCAUAGCAGAGGCUCUGAAAAAGAAAUUUGCUUAUCGGUAUCGAAGUGAUAGCCAAGAUGAAGUUGAAAAAGGAAUUCCAAAGUCUGAAUCAGAGGCCACCUCAGAGAGACAACAGAGGAUUGAGCAUCA
B19: ENSG00000107863:be:win_3701|CDS|ENSG00000107863|bound_else_gene|NA|bound_elsewhere_windowed (ssRNA)
RNA: GGGAGUUCUACAGUCCGACGAUCUCUUCACAAAUGAUAAAUAUGCUGAUUUUAUUGAAGCCAAUCGUAAAGAAGAUCCUCUAGAUCGUCUGAAAACAUUAAAAAGACUAAUUCACGAUUUGCCUGAACAUCAUUAUGAAACACCAACAGAGGAUUGAGCAUCA
B20: ENSG00000066933:stop:overlap|stop_codon|ENSG00000066933|stop_codon|NA|stop_codon (ssRNA)
RNA: GGGAGUUCUACAGUCCGACGAUCAUAGCUCAGAGAAUUUGAAUAUGGAGUCUGAAUAUGCUAUCUCUGAGAAAUCAGAAGCUUAGCCCUUAGCUCCCUGAAGACAGCUGGCAAGUCUGAACCUUCCAGCAAGUUGCGAAAGCACAACAGAGGAUUGAGCAUCA
B21: ENSG00000112365:stop:overlap|stop_codon|ENSG00000112365|stop_codon|NA|stop_codon (ssRNA)
RNA: GGGAGUUCUACAGUCCGACGAUCUCUACACACUGGCAAGAAGCCUUUCUCCUGCCCUGAGUGUAACUUACAGUUUGCUCGCUUAGACAACUUGAAGGCUCACUUGAAAAUUCAUAGCAAGGAGAAGCAUGCUUCAGAUGCCAGCAACAGAGGAUUGAGCAUCA
B22: chr10:113908677:113908778:+|3pUTR|ENSG00000196865|unk|FALSE|bound_elsewhere (ssRNA)
RNA: GGGAGUUCUACAGUCCGACGAUCAGCUAUGCUCCUUACUUACUUCUUUUAUUAUAAACAAAUUCCUUUGCUUUGGCUGAUACUAGCUGAGUCAUUGAUCAUCAUUGGUACCAUGAUAUUGUAAUCUAUGCUGCUAUUUGGCACCAACAGAGGAUUGAGCAUCA

Residue numbers refer to the chain shown, from its start. Over roughly 5,800 sequences, “enrichment r” has its median near 0.68; the highest 2% begin near 11. The full list was thinned out, with the highest values kept by preference.

This assay has as its target T1, UNK ZnF1-6 (called full-length) (human, UniProt Q9C0B0 30-357).
T1 sequence: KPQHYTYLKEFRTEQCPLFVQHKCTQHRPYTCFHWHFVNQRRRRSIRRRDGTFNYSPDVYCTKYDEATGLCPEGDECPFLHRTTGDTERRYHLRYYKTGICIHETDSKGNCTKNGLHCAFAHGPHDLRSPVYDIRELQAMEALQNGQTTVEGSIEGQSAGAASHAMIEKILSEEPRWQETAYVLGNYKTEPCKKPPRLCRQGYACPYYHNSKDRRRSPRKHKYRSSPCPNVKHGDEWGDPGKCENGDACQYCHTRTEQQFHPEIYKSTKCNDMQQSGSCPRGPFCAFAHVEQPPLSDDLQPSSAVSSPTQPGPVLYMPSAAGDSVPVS
The experiment in a line: nsRBNS (natural sequence RNA bind-n-seq); RBNS binding buffer (assumed for nsRBNS): 25 mM Tris pH 7.5, 150 mM KCl, 3 mM MgCl2, 0.01% Triton X-100, 500 ug/ml BSA, 20 U/ml SUPERase-In, 4 C; UNK is unkempt and MSI1 is Musashi-1; names of the RNAs are library labels; protein concentration not given here; high values mean tight binding.
B1 displayed a binding signal of 0.868 enrichment R.
Molecule B2 displayed a binding signal of 122 enrichment R.
The molecule B3 came in with a binding signal of 0.575 enrichment R.
B4 displayed a binding signal of 12.2 enrichment R.
For B5 the value was 4.24 enrichment R.
On to B6, for which the binding signal was found to be 1.21 enrichment R.
Consider B7, for which the binding signal was 1.89 enrichment R.
B8 returned a binding signal of 2.26 enrichment R.
B9: the binding signal turned out to be 0.578 enrichment R.
The molecule B10 registered a binding signal of 2.16 enrichment R.
B11 yielded a binding signal of 0.253 enrichment R.
For B12 the value was 5.74 enrichment R; for B13, 0.274 enrichment R.
B14 registered a binding signal of 0.482 enrichment R.
Molecule B15 gave a binding signal of 0.471 enrichment R.
In the case of B16, the binding signal worked out at 0.69 enrichment R.
B17 yielded a binding signal of 27.7 enrichment R.
Molecule B18 returned a binding signal of 0.424 enrichment R.
In the case of B19, the binding signal stood at 0.382 enrichment R.
The molecule B20 yielded a binding signal of 15.4 enrichment R.
The same measure for B21: 0.948 enrichment R.
Turning to B22, the binding signal was 3.85 enrichment R.
